PubChem BioAssay (NCATS)
The source made the active and inactive calls. A call without a number means that no potency is given here. The call rests on the fitted dose curve; in most records, active means well fitted inhibition curve with a large enough effect; inconclusive means small, poorly fitted or top-dose-only effect; inactive means flat fitted curve, though single readings scatter.

Biological target: Phosphoglycerate kinase, glycosomal (Trypanosoma brucei brucei) (UniProt P07378)
Experiment: qHTS Validation Assay to Find Inhibitors of Phosphoglycerate Kinase (AID 504547)
Conditions: enzymatic PGK inhibition, coupled luminescence read-out; series mostly up to 57.5 µM
From the text: NIH Molecular Libraries Probe Production Network [MLPCN]
NIH Chemical Genomics Center [NCGC]
PI Name: Malcolm Walkinshaw, University of Edinburgh
Several species of the Trypanosomatidae family of parasitic protozoans cause a spectrum of diseases
throughout the tropical and subtropical world. Sleeping sickness, caused by two subspecies of Trypanosoma brucei, is endemic to areas of sub-Saharan Africa, while Chagas disease, a manifestation of Trypanosoma cruzi infection, is prevalent throughout Central and South America. In addition, many species of Leishmania are responsible for a range of cutaneous and visceral diseases, causing ulcers, destructive lesions and kalaazar, a lethal infection of the viscera. Collectively, these organisms infect 30 million people worldwide (~500 million live in endemic areas), and account for ~130,000 deaths annually. Given their debilitating and prevalent nature, trypanosomatid parasites impose a heavy medical, economic and social burden on entire populations, primarily in the developing world. The problem is further exacerbated by the fact that existing treatments have progressed little in the past 50 years, and current drugs show high toxicity and poor efficacy.
Blood-stream stages of T. brucei are entirely dependent on glycolysis as a source of ATP, and the tricarboxylic acid cycle and oxidative phosphorylation are both repressed. Glycolysis in axenically cultured T. cruzi, representing the intracellular pathogenic stage, is also essential for these parasites. […] Previous studies have shown that the glycolytic enzyme, phosphoglycerate kinase (PGK), is a viable target for drugs to kill these parasites.
NCGC Assay Protocol Summary:
Briefly, 3ul of substrate/PGK buffer (columns 1,2,5-48) are dispensed into Greiner white solid bottom 1536-well assay plates; columns 3-4 receive only TEA buffer as 0x PGK controls. Compounds are then transferred via Kalypsys pin tool equipped with 1536-pin array (10nl slotted pins, V&P Scientific, San Diego, CA). Following addition of compound, 1ul of GAPDH (100nM final concentration, all columns) is added to initiate the reaction (this upstream coupling enzyme is necessary for in-well production of PGK substrate, 1,3-bisphosphoglycerate (1,3-BPG), which is unstable and not commercially available). The plates are then incubated at room temperature for 60 minutes. Kinase-Glo Plus reagent is added (2ul) and plates incubated for 10 minutes, before being transferred to a ViewLux high-throughput CCD imager (PerkinElmer) wherein single end-point measurements of luminescence are acquired using a clear filter. All reagents are diluted in an assay buffer consisting of 100mM TEA (pH 7.6), 5mM MgCl2 and 0.01% Tween-20.
Potency means the concentration at half of the fitted maximal effect.

Chain of Phosphoglycerate kinase, glycosomal (Trypanosoma brucei brucei) (P07378 whole entry, looked up): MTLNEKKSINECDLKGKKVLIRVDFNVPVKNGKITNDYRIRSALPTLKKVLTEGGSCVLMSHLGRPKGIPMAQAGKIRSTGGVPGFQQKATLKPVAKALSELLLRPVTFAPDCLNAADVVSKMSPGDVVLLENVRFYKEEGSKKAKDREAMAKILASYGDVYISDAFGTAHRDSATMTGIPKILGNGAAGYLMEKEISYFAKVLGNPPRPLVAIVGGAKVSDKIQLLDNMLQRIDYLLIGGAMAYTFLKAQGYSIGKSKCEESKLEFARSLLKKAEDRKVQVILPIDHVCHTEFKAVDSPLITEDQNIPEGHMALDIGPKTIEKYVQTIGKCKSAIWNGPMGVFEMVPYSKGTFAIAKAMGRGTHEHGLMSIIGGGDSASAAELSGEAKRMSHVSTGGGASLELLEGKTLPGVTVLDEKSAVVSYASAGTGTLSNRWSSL

SMILES	Potency
COc1cc(SC)ccc1C(=O)N1CCC(Cc2ccccc2)CC1	inactive
NCCCCCCCCCCN	inactive
O=C(/C=C/c1ccc(O)cc1)c1ccc(O)cc1O	inactive
O=C(c1ccc(Cl)cc1)N1CCN(c2ccc([N+](=O)[O-])c3ncccc23)CC1	inactive
c1cnc2c(c1)ccc1cccnc12	inactive
COc1ccccc1N1CCN(CCN(C(=O)c2ccc(I)cc2)c2ccccn2)CC1	inactive
Cc1ccc(S(=O)(=O)/C=C/C#N)cc1	inactive
C[N+](C)(CCCCCC[N+](C)(C)CCCN1C(=O)c2cccc3cccc(c23)C1=O)CCCN1C(=O)c2cccc3cccc(c23)C1=O	inactive
Oc1cc(O)cc(/C=C/c2ccc(O)c(O)c2)c1	23.9 µM (active)
COc1cccc(OC)c1OCCNCC1COc2ccccc2O1 (stereo not given)	inactive
O=c1[nH]c2cc(Cl)c(Cl)cc2[nH]c1=O	inactive
Brc1c(Br)c(Br)c2n[nH]nc2c1Br	inactive
NC(CCCP(=O)(O)O)C(=O)O (stereo not given)	inactive
CCCCCCCCCCCCCCCCCC(=O)NCC(COP(=O)([O-])OCC[N+](C)(C)C)OCC (stereo not given)	inactive
Clc1ccc(N2CCN(Cc3cc4ccccn4n3)CC2)cc1	inactive
Nc1ncnc2c1ncn2[C@@H]1O[C@H](COP(=O)(O)OP(=O)(O)OP(=O)(O)OP(=O)(O)OC[C@@H]2O[C@H](n3cnc4c(N)ncnc43)[C@@H](O)[C@H]2O)[C@@H](O)[C@H]1O	inactive
COc1ccc2c(c1)CCC1C2CC[C@@]2(C)C1CC[C@@H]2NCCCCCCN1C(=O)CCC1=O (stereo not given in full)	inactive
CN(C)c1ccc(/C=C2\C(=O)Nc3ccccc32)cc1	inactive
CCCCN1CCC(n2c(=O)[nH]c3ccccc32)CC1	inactive
CCCCC/C=C\CC(O)/C=C/c1cccc(CC(O)CCCCO)n1 (stereo not given)	inactive

SMILES	Potency
COc1cc2c(CCNC(C)=O)c[nH]c2cc1Cl	inactive
CCN1/C(=C/C(C)=O)Sc2ccc(OC)cc21	inactive
N=c1ccn2c(n1)O[C@H]1[C@H](O)[C@@H](CO)O[C@H]12	inactive
CC(=O)/C=C1\C(=O)N(C)c2ccccc21	inactive
N#C/C(=C\c1ccc(-c2cc(Cl)ccc2Cl)o1)C(=O)Nc1cccc2ncccc12	inactive
O=C(O)c1cc(=O)c2ccccc2[nH]1	inactive
O=c1[nH]c2cc([N+](=O)[O-])c([N+](=O)[O-])cc2[nH]c1=O	inactive
C=CC(N)CCC(=O)O (stereo not given)	inactive
CCOC(=O)N1CCN(/[N+]([O-])=N/Oc2ccc([N+](=O)[O-])cc2[N+](=O)[O-])CC1	inactive
O=C(Nc1ccccc1)c1cc([N+](=O)[O-])ccc1Cl	inactive
OC[C@H]1O[C@@H](n2cnc3c(NC4CCCCC4)ncnc32)[C@H](O)[C@@H]1O	inactive
Fc1cccc(/C=N/N=C/c2cccc(F)c2)c1	inactive
Cc1cc2c(cc1Cl)N(C(=O)Nc1ccc(Oc3cccnc3C)nc1)CC2	inactive
CNC(=O)[C@H]1O[C@@H](n2cnc3c(NCc4cccc(I)c4)ncnc32)[C@H](O)[C@@H]1O	inactive
O=C1NC(=O)/C(=C/c2ccc(-c3ccc(F)cc3O)o2)S1	inactive
CN1CC(=O)N/C1=N/C(=O)Nc1cccc(Cl)c1	inactive
N#C/C(=C\c1ccc(O)c(O)c1)C(=O)NCCCc1ccccc1	inactive
Cc1ccc(C(=O)O[C@H](C(=O)O)[C@@H](OC(=O)c2ccc(C)cc2)C(=O)O)cc1 (tested in a mixture with another compound)	inactive
C=CC(=O)c1ccc(CCCCCC)cc1	inactive
COc1cc(C(O)CO)ccc1OS(=O)(=O)O (stereo not given)	inactive
